Several values for one entry are separate records, joined by “and”; a condition that tells them apart may be missing. Equal entries are not always repeated. This is part of a sample that, as a whole, favours compounds with a hit. Of some 83,000 tested, about 20% had one in any assay.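 Negative percent growth values reflect cell death: -40 means 40% of the cells present at the start died, and -100 means all died.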 A number with no mark means an inactive call. Activity calls are given as the source filed them. The calls were made as follows: active = growth percent below 10; inactive = the rest.
Tested on: MDA-MB-468 breast
Experiment: NCI-60 one-dose screen, 48 h (100 = growth as untreated, 0 = no growth, -100 = all killed)
Settings: 10 µM unless noted

Structure (SMILES)	growth
Cc1ccc(S(=O)(=O)NCCCNc2nccc(-c3[nH]c(-c4ccccc4)nc3-c3ccc(F)c(O)c3)n2)cc1	33.9%
COc1cccc(-c2ccc3c(c2)NC(=O)/C3=C\c2ccc[nH]2)c1	3.08% (active)
Cc1nc(/N=C(\N)NC(=O)Nc2cccc([N+](=O)[O-])c2)sc1C	11.6%
O=C(/C=C\c1ccc(NCc2ccc(C(=O)O)cc2)cc1)CCl	76.7%
CCOC(=O)c1c(Cl)c2c(n1Cc1ccccc1)-c1oncc1CCC2	56%
CC(N)C(=O)NNc1n[nH]c(=S)n1N (stereo not given)	82%
Cn1c(COC(=O)NCCn2ccnc2)nc2c(N3CCOCC3)nc(-c3ccccc3)nc21	-64.1% (active)
COc1ccc2c(c1)c(-c1nc(-c3c[nH]c4ncccc34)cs1)cn2C	-5.16% (active)
CN(C)c1nc(N)c(N=O)c(N)n1	114%
O=C(/C=C/c1ccccc1)CC(c1ccccc1)N1CCOCC1 (stereo not given)	92.4%
CCOC(=O)c1nn(C2CCCCO2)c2ccc(NC(=O)CN3CCOCC3)cc12 (stereo not given)	107%
Clc1ccc2nc(-c3ccc(-c4ccc(/C=N/NC5=NCCN5)cc4)s3)cn2c1	96.1%
O=[N+]([O-])/C(=C/c1ccccc1)c1ccccc1	99%
CCN(CCC#N)c1ccccc1	118%
CC1(/C=C/c2ccc(-c3ccccc3)cc2)CCn2cnc3ncnc(c32)N1O (stereo not given)	-5.41% (active)
CCN(CC)CCCC(Nc1c2ccc(Cl)cc2nc2ccc(OC)cc12)c1ccc(F)cc1 (stereo not given)	90.5%
O=C(O)c1cn(C2CC2)c2cc(N3CCN(C(=O)Nc4nc(-c5ccc(Br)cc5)cs4)CC3)c(F)cc2c1=O	13.7%
N=c1nc(N2CCCCC2)cc(N)n1O	97.1%
CN1CCN(C(=O)[C@]23CCC(C)(C)C[C@H]2C2=CC[C@@H]4[C@@]5(C)C/C(=C/c6cccnc6)C(=O)C(C)(C)[C@@H]5CC[C@@]4(C)[C@]2(C)CC3)CC1	34.3%
CCOc1ccc(Nc2ccnc3cc(Cl)ccc23)cc1	-1.66% (active)

Structure (SMILES)	growth
COc1ccc(C2=NNC(c3sc(Cl)nc3Cl)C2)cc1 (stereo not given)	70%
O=C(NNc1nc(N2CCCC2)nc(N2CCCC2)n1)c1ccccc1	112%
O=C1C=C(c2ccccc2)C(O)(c2ccccc2)C1 (stereo not given)	108%
CCC(=O)c1cc([N+](=O)[O-])c(Br)s1	74.6%
CC(C)(C)c1ccc(C(=O)Nc2sc3c(c2C#N)CCC(=O)C3)cc1	2.73% (active)
O=C1C(Br)=CC2C1C1C3CCC3C2(Br)C12OCCO2 (stereo not given)	19.4%
COC(=O)c1c2c(c(C)[n+]([O-])c1C)C(=O)C=C(NCc1ccc(F)c(F)c1)C2=O	-78.4% (active)
C=C1C(=O)O[C@H]2[C@H]1CC/C(COC(=O)CCSCCC(=O)OC/C1=C/CC[C@@]3(C)O[C@H]3[C@H]3OC(=O)C(=C)[C@@H]3CC1)=C\CC[C@@]1(C)O[C@@H]21	-23.6% (active)
COc1cc2ncn3c(=O)c4c5c(sc4nc3c2cc1OC)CCCC5	101%
c1ccc2c(CC3=NCCN3)cccc2c1	92.3% and 101%
Fc1ccc(Nc2nc(Nc3ccc(-c4nc5ccccc5[nH]4)cc3)nc(N3CCCC3)n2)cc1	83.6%
C#CC[C@@H]1C[C@]2(C)[C@H]3CC[C@@H]4[C@H]5C(C(=C)C)CC[C@]5(C(=O)NCCN(CCN)CCN)CC[C@@]4(C)[C@]3(C)CC[C@H]2C(C)(C)[C@H]1OC(C)=O (stereo not given in full)	-25.4% (active)
N#CC1C(=O)NC(c2ccccc2[N+](=O)[O-])c2sc3c(F)cccc3c21 (stereo not given)	-49% (active)
O=C(O)c1cn(-c2ccccc2)nc1-c1ccc(O)cc1	98.3%
ClC1=C(Br)C(Br)(Br)C(=C(Br)Br)C1(Br)Br	74.4%
COc1cc(C2NC(c3cc(OC)c(OC)c(OC)c3)C(C#N)(C#N)C2(C#N)C#N)cc(OC)c1OC (stereo not given)	93.2%
Cc1cc(CO)c(O)c(CO)c1	106%
CC(=O)OC(C)c1cccc(C#N)c1 (stereo not given)	105%
Cc1nc2sc(C(=O)Nc3cccc4ncccc34)c(N)c2cc1C(C)O (stereo not given)	44.9%
CCCCCCCCCCCC(=O)OCCNC(=O)C[n+]1ccccc1	101%

— PubChem BioAssay (NCI)
